Records with an inconclusive call do not appear. Entries that show only a call come without a potency. More than one record can exist for a structure, and the calls need not agree. Calls of active or inactive are those of the source. Calls come from the whole dose curve; as a rule, active = well fitted cell-killing curve with a large enough effect in the repeat runs; inconclusive = weak or mixed curves, or effect the other way; inactive = flat fitted curve, though single readings scatter.
Assay: qHTS assay to identify small molecule agonists of the TGF-beta/Smad signaling pathway - cell viability counter screen (AID 1346829); note: nearly all actives have a fitted effect of over 45% in size
Conditions: SBE-bla HEK293T viability, CellTiter-Glo luminescence, 5 h; series mostly up to 76.8 µM
Description: National Center for Advancing Translational Sciences [NCATS]
NIH Chemical Genomics Center [NCGC]
U.S. Environmental Protection Agency [EPA]
National Institutes of Environmental Health Sciences [NIEHS]
National Toxicology Program [NTP]
U.S. Food and Drug Administration [FDA]
Transforming growth factor beta (TGF-beta) superfamily consists of a large number of structurally related dimeric proteins that act as hormones or local mediators in regulating a wide range of biological functions. This superfamily includes TGF-betas themselves, the bone morphogenetic proteins (BMPs) and the activins. These ligands induce oligomerization of serine/threonine receptor kinases and phosphorylate the cytoplasmic signaling molecules of Smad protein family. CellSensor SBE-bla HEK 293T cell line (Life Technologies, Carlsbad, CA), responsive to TGF-beta was used to screen Tox21 10K compound library for identification of agonists/antagonists of the Smad signaling pathway. This cell line contains a beta-lactamase reporter gene under control of the Smad binding element (SBE) stably integrated into HEK 293T cells. Also cytotoxicity of the compounds was tested in parallel by measuring the cell viability using CellTiter-Glo assay system in the same wells.
Tox21 Assay Protocol Summary:
SBE-bla HEK 293T cells were dispensed at 4,000/well in 6 uL of assay medium into black wall/clear-bottom 1536-well plates using a Multidrop Combi (ThermoFisher Scientific, Waltham, MA) dispenser. After the assay plates were incubated at 37 C and 5% CO2 for an overnight, 23 nL of compounds dissolved in DMSO, positive controls or DMSO only was transferred to the assay plate by a Pintool station (Kalypsys, San Diego, CA). The assay plates were incubated at 37 C and 5% CO2 for 5 hr. One uL of LiveBLAzer B/G FRET substrate (Life Technologies) was added using a Flying Reagent Dispenser (FRD, Aurora Discovery, San Diego, CA) and the plates were incubated at room temperature for 2 hr. Fluorescence intensity (405 nm excitation, 460 nm and 530 nm emissions) was measured using an Envision plate reader (PerkinElmer, Shelton, CT). For cytotoxicity read, 4 uL of CellTiter-Glo reagent (Promega Corporation, Madison, WI) was added to each well of the assay plates using FRD. After 30min incubation at room temperature, the luminescence intensity was measured using ViewLux plate reader (PerkinElmer).
Potency is the fitted concentration of half-maximal effect.

Row | SMILES | Potency
1 | OC[C@@H](O)[C@@H](O)[C@H](O)[C@H](O)CO | inactive
2 | O=c1c(-c2ccc(O)cc2)coc2cc(O)cc(O)c12 | inactive
3 | N[C@@H](Cc1c[nH]c2ccccc12)C(=O)O | inactive
4 | Cn1cnc2c1c(=O)[nH]c(=O)n2C | inactive
5 | Cc1ccc(O)c(-n2nc3ccccc3n2)c1 | inactive
6 | CCCCCCCCOc1ccc(C(=O)c2ccccc2)c(O)c1 | inactive
7 | CN(C)C=O | inactive
8 | COC1=CC(=O)C[C@@H](C)[C@]12Oc1c(Cl)c(OC)cc(OC)c1C2=O | inactive
9 | CCCCOCCOCCOC(C)=O | inactive
10 | COc1ccccc1O | inactive
11 | C#C[C@]1(O)CC[C@H]2[C@@H]3CCc4cc(O)ccc4[C@H]3CC[C@@]21C | inactive
12 | Oc1cccc(O)c1 | inactive
13 | NC(=O)N1c2ccccc2C=Cc2ccccc21 | inactive
14 | CCN1CCCC1=O | inactive
15 | CC(C)Cc1ccc(C(C)C(=O)O)cc1 (stereo not given) | inactive
16 | CC(O)COc1ccccc1 (stereo not given) | inactive
17 | Cc1cccc2ccccc12 | inactive
18 | O=C(O)CN(CC(=O)O)CC(=O)O | inactive
19 | CCOCCO | inactive
20 | O=C(O)CCCCC1CCSS1 (stereo not given) | inactive

Row | SMILES | Potency
21 | O=C1OC(c2ccc(O)cc2)(c2ccc(O)cc2)c2ccccc21 | inactive
22 | COCCOCCOC | inactive
23 | NC(=O)c1ccc([N+](=O)[O-])cc1Cl | inactive
24 | N[C@@H](Cc1c[nH]c2ccc(O)cc12)C(=O)O | inactive
25 | Cc1cnc(NC(=O)C2=C(O)c3ccccc3S(=O)(=O)N2C)s1 | inactive
26 | CC1=NN(c2ccccc2)C(=O)C1 | inactive
27 | COc1cc(C=O)ccc1O | inactive
28 | NC(N)=NC(N)=NCCc1ccccc1 | inactive
29 | C[C@]12CC[C@@H]3c4ccc(O)cc4CC[C@H]3[C@@H]1CCC2=O | inactive
30 | CC1=C(/C=C/C(C)=C/C=C/C(C)=C/C(=O)O)C(C)(C)CCC1 | inactive
31 | CC(C)(C)CC(C)(C)c1ccc(O)c(-n2nc3ccccc3n2)c1 | 44.3 µM (active) and inactive
32 | Cc1c(N(C)C)c(=O)n(-c2ccccc2)n1C | inactive
33 | CCOC(=O)C(C)(C)Oc1ccc(Cl)cc1 | inactive
34 | CC(C)(C)NCC(O)c1ccc(O)c(CO)c1 (stereo not given) | inactive
35 | c1ccc2[nH]c(-c3cscn3)nc2c1 | inactive
36 | CCCCCCCCCCCCCC(=O)OC(C)C | inactive
37 | C1CNCCN1 | inactive
38 | CN/C(=C\[N+](=O)[O-])NCCSCc1ccc(CN(C)C)o1 | inactive
39 | NC(=O)NO | inactive
40 | CCCCCCCC(=O)OCC(O)CO (stereo not given) | inactive
